molecular target: ITGAM; assay: pooled miR-30 sensor sort-seq; sequence = guide strand; conditions: shRNA
Note: reference of the scale not given here.

Sequence	sensor-assay potency score (higher = more potent)
TTACACTCAAATACATTCCTTG	0.424
TTGATGTACCAGTCAAACGAGA	-0.909
TTCATGTCTGAATCCACTCTGG	0.203
TTCTCTTGGAAGGTCATTGCGT	-0.213
TTAGAGTCTACATCAAACGTGA	0.224

molecular target: ITLN1; assay: as above; conditions: shRNA

Sequence	sensor-assay potency score (higher = more potent)
TGAACTGAACAAATCCCGCAGT	0.114
TCGTCTTTGATTTCCTTGCAGC	-0.887
TTCGTCTTTGATTTCCTTGCAG	0.319
TGCACTAGGACATTCGTCTTTG	-0.456
TAACATTCTAGCTACTGGGTAA	-0.292
TTTCACTGGATATTTCTGGTAG	0.272
TTGTCAGTCCAACACTTTCCTT	-1.43
ATGCACTAGGACATTCGTCTTT	-0.936
TGTCAGTCCAACACTTTCCTTC	0.0274
TTCCATATCCACTCCAATCAAA	-1.07
TTAGCCTCATCTGTACTCCATC	-0.855
TAGACCACAGGGATCACCGGGC	0.112

molecular target: ITPRIP; assay: as above; conditions: shRNA

Sequence	sensor-assay potency score (higher = more potent)
TTCAAGTACAGACTGGATCTGG	0.622
TTAGAAGCAGCTTTGGTGCAGA	0.222
TTCTTCTGGAGCAAGCTCTTCT	-0.26
TAGGAGGTGCAGTAGGGCCGTC	-0.656
TTGATCTTCAGGGACCCCGGGC	-0.883
TTTAGTGTCGTCCTGAGGAAGT	-0.751
TGAACGGAACTTGATCTTCAGG	-1.39
TTGGTCTTGCCGCAGATGCAGC	-1.52
TTGAAGGGCATGAACTTCCCTG	0.113
TAAGGCAGCATGAAACACCAAG	-0.493
TTGAGCATCTCATAGAAGGAGT	-0.45
TTTTCAGTGAACTTTCTCCTGG	-0.029

molecular target: JAM3; assay: as above; conditions: shRNA

Sequence	sensor-assay potency score (higher = more potent)
TTATTGTTGATGAAGTAGCCAC	-0.389
TAGAGTAAGAAGAGTAGTGGTC	0.457
TTCATCTTGAATTTTCTTCCAC	0.166
TAGCAGAGGTATGTGCACGTGC	-0.388
TTGATGAAGTAGCCACGTCTGT	-0.852
TTTCCTTGCGGTCATTTCGAGC	-1.23
TTCCACACTTTCAAATTCCTGT	0.0526
TTCTGAATGAGTGTCTAGCTCT	-0.216
TAAAGGGCTGAGTCTCTCCGTG	-0.394
TTCACTTGCACAGTTAACTCGA	0.721

— the OligoGym collection
